Experimental data as given in publication PMC5540273 (PLoS ONE, 2017).

How the values were obtained:
Settings in all cases: concentration: 1 μM, replicates: in singlicate; n = 1
MTOR = tested on: MTOR
MUSK = tested on: MUSK
MYLK2 = tested on: MYLK2
MYLK4 = tested on: MYLK4
MYLK = tested on: MYLK
MYO3A = tested on: MYO3A
MYO3B = tested on: MYO3B
NDR1 = tested on: T1, NDR1
T1 construct: gene STK38

NDR2 = tested on: NDR2
NEK10 = tested on: NEK10
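Also: KINOMEscan kinase panel screen.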

Compound | %Inh (MTOR) | %Inh (MUSK) | %Inh (MYLK2) | %Inh (MYLK4) | %Inh (MYLK) | %Inh (MYO3A) | %Inh (MYO3B) | %Inh (NDR1) | %Inh (NDR2) | %Inh (NEK10)
Cl.N#CCc1ccc(Nc2nccc(Nc3ccc(Oc4ccccc4)cc3)n2)cc1 [GW639905] | 24% | 14% | 1% | 9% | 0% | 0% | 3% | 0% | 0% | 8%
COc1cccc(-c2nc(-c3ccccc3)[nH]c2-c2ccncc2)c1 [SB-610250] | 13% | 0% | 8% | 0% | 0% | 18% | 0% | 9% | 0% | 20%
CC(C)(C)c1ccc(C(=O)Nc2cn3cc(-n4ccnc4)ccc3n2)cc1 | 10% | 1% | 18% | 2% | 0% | 0% | 0% | 8% | 7% | 0%
N#CC1(c2cccc(C(=O)Nc3cccc(Oc4ccc5nc(NC(=O)C6CC6)sc5n4)c3)c2)CC1 | 3% | 0% | 0% | 0% | 23% | 0% | 0% | 18% | 0% | 0%
CN(C)CCNS(=O)(=O)c1ccc(-c2ccnc3[nH]ccc23)cc1 [GSK977620] | 17% | 23% | 35% | 99.5% | 28% | 0% | 0% | 29% | 15% | 17%
Cc1nn2c(=O)cc(N3CCO[C@H](C)C3)nc2n1Cc1cccc(Cl)c1Cl [GSK2373693] | 61% | 14% | 6% | 2% | 0% | 0% | 0% | 0% | 0% | 0%
COc1cc(Nc2ccnc3cc(-c4ccncc4)ccc23)cc(OC)c1OC.Cl [GW494610] | 20% | 10% | 13% | 0% | 84% | 19% | 6% | 17% | 0% | 0%
COc1ccc(C)c(Nc2ccnc(Nc3ccc(-c4cnc[nH]4)cc3)n2)c1.Cl [GW784041] | 0% | 0% | 7% | 0% | 18% | 11% | 27% | 22% | 0% | 0%
CCn1cnc2c(NCc3ccccc3)ncnc21 [SKF-96418] | 37% | 0% | 0% | 6% | 0% | 0% | 0% | 30% | 14% | 14%
CCOc1nccc(-c2c(-c3ccc(F)cc3)ncn2C2CCNCC2)n1 [SB-249175] | 0% | 0% | 0% | 19% | 31% | 90% | 0% | 6% | 12% | 27%
Nc1ncc(-c2cn[nH]c2)c2scc(-c3ccc4c(c3)CCN4C(=O)Cc3ccccc3)c12 [GSK2593067] | 4% | 64% | 69% | 17% | 4% | 6% | 0% | 0% | 0% | 22%
CN(c1ccc(NC(=O)N2CCN(CCCN3CCOCC3)CC2)cc1)c1ccnc(Nc2ccc(CS(C)(=O)=O)cc2)n1.Cl [GW830899] | 0% | 12% | 9% | 1% | 0% | 0% | 0% | 3% | 0% | 0%
Cc1cc(-c2ccnc(Nc3cccc(C#N)c3)n2)cc(C)c1O [GSK1440913] | 7% | 25% | 76% | 100% | 13% | 0% | 0% | 10% | 12% | 20%
Cc1ccc(NC(=O)c2cccc(N3CCCCC3)c2)cc1-c1ccc(C(=O)NCC2CC2)cc1 [GSK1917008] | 14% | 1% | 9% | 9% | 17% | 0% | 12% | 0% | 0% | 0%
